Among the data in PubChem BioAssay AID504652 (National Center for Advancing Translational Sciences (NCATS), 2011) are activity change, negative = inhibition values, retold here.

The campaign covered roughly 360,000 compounds. About 11,000 (3.1%) were called active. What follows is part of a selection rich in actives, with near analogues and random picks from the rest. Values without a mark were called inactive. Cut-off read from the data, not from the text of the source: active = activity change below about -30%; inactive = the rest.
% is set by controls: 0 for no effect and ±100 for the full control effect.

Chain of D(1A) dopamine receptor (Homo sapiens) (P21728 whole entry, looked up): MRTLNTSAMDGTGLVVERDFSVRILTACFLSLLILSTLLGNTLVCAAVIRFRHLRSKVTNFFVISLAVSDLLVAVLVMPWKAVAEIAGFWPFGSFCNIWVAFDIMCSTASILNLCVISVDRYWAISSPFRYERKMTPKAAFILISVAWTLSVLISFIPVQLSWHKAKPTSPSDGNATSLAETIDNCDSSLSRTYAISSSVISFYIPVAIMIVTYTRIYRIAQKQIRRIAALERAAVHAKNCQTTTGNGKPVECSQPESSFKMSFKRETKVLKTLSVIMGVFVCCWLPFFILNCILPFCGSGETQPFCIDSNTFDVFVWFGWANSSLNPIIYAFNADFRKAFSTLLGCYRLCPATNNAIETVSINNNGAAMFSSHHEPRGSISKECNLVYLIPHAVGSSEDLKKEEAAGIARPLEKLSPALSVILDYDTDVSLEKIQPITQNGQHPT

The target in this assay is D(1A) dopamine receptor (Homo sapiens) (UniProt P21728). The assay is described as follows: Antagonist of Human D 1 Dopamine Receptor: qHTS. The settings on record: HEK293 TREx D1 cells, calcium flux, dopamine EC80; at 10 µM; stronger effect = lower value. The method in brief:
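Calcium flux readout: force-coupled, inducible Hek293 Trex D1 line, cells induced overnight at 30 C with tetracycline, dye-loaded 30–90 min at RT. Antagonism scored against EC80 dopamine challenge given 180 s after compound.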
Regarding `Cc1ccc(C2CCN(C(=O)c3cnn(-c4ccccc4Cl)c3C3CCN(C(=O)OC(C)(C)C)CC3)C2)cc1` (stereo unspecified), the activity change, negative = inhibition is 6.31%.

As for `CCNS(=O)(=O)c1ccc(NC(=O)CSc2nc(-c3ccco3)cc(C(F)(F)F)n2)cc1`, the activity change, negative = inhibition is 7%.

On to `Cc1cc(C)cc(OC(C)C(=O)Nc2nc3c(s2)CCCC3)c1` (stereo unspecified), for which the activity change, negative = inhibition was 3%.

Turning to `COc1ccc(OCC(=O)Nc2nnc(-c3ccco3)s2)cc1`, the activity change, negative = inhibition was -88.7% (active).

Turning to `CC1CCCN(Cc2c(O)ccc3c(=O)c(Oc4ccc(C(C)(C)C)cc4)c(C(F)(F)F)oc23)C1` (stereo unspecified), the activity change, negative = inhibition was 11.8%.

Turning to `CSc1cccc(NC(=O)CN2C(=O)CCc3cc(S(=O)(=O)N4CCCCC4)ccc32)c1`, the activity change, negative = inhibition is -0.775%.

As for `Cc1ccc(NC(=S)N(CCN(C)C)Cc2cccs2)cc1C`, the activity change, negative = inhibition is -42.5% (active).

With `CCOc1ccc(C(=O)c2cn(Cc3ccc(F)cc3)c3ccc(F)cc3c2=O)cc1`, the activity change, negative = inhibition is -1.13%.

As to `Cc1ccc(C(=O)CSc2nc(-c3ccccc3)nc3c2CCCC3)c(C)c1`, the activity change, negative = inhibition is 17.2%.

`O=C(c1ccccc1)c1ccc(C(=O)N2CCN(c3ccccc3)CC2)cc1`: the activity change, negative = inhibition was -32.4% (active).

In the case of `CC(C)c1ccc(NC(=O)Cn2nnc(C(=O)NCCc3ccccc3)c2N)cc1`, the activity change, negative = inhibition is -8.95%.

As for `O=C(NCc1ccccc1)C1CCN(S(=O)(=O)c2ccc3[nH]c(=O)ccc3c2)CC1`, the activity change, negative = inhibition is 16.6%.

On to `CS(=O)(=O)N1CCN(c2ccc(C(=O)NC3C4CC5CC(C4)CC3C5)cc2[N+](=O)[O-])CC1` (stereo unspecified), for which the activity change, negative = inhibition is -9.31%.

On to `Cc1ccc(CCn2c3c(c4ccccc42)CN(C)CC3)cn1`, for which the activity change, negative = inhibition is -37.8% (active).

On to `CN(CC(=O)NCCc1ccccn1)S(=O)(=O)c1ccc(Cl)cc1`, for which the activity change, negative = inhibition is -32.4% (active).

In the case of `Oc1ccc(-n2nnnc2SCc2c(F)cccc2Cl)cc1`, the activity change, negative = inhibition is -17.7%.

As for `O=C(CCn1c(=O)[nH]c2ccccc2c1=O)NCCCN1CCN(c2cccc(Cl)c2)CC1`, the activity change, negative = inhibition is -49% (active).

`N=C(N)SCc1cccc2ccccc12`: the activity change, negative = inhibition was -51.9% (active).

Consider `COc1ccc(C)cc1NC(=O)C(=O)NCCc1sc(-c2cccc(C)c2)nc1C`, for which the activity change, negative = inhibition is -28.6%.

As to `COc1cc(Cl)c(S(=O)(=O)N2CCN(Cc3ccc4c(c3)OCO4)CC2)cc1Cl`, the activity change, negative = inhibition was 4.53%.

As to `CCn1c(C)c(C)c2cc(C(=O)NCCc3cc(OC)ccc3OC)ccc21`, the activity change, negative = inhibition was 13.1%.

For `O=C(NCCNc1ccc([N+](=O)[O-])cc1Cl)c1ccccc1F`, the activity change, negative = inhibition was -1.54%.

Turning to `CC(C)(C)c1cc(C(=O)NN)n(Cc2ccc(Cl)cc2Cl)n1`, the activity change, negative = inhibition was -27.8%.

In the case of `CCc1ccc(Sc2cc(C(=O)NCCCOC(C)C)c3ccccc3n2)cc1`, the activity change, negative = inhibition was 9.99%.

As to `Cc1ccc(Cl)cc1N1CCN(C(=O)C2CCC(CNS(=O)(=O)c3cccs3)CC2)CC1` (stereo unspecified), the activity change, negative = inhibition was 4.96%.

For the molecule `CCOc1ccc(CCNC(=O)c2c(C)oc3ncn(C)c(=O)c23)cc1`, the activity change, negative = inhibition is 3.92%.

With `COc1ccccc1Cc1nc2ccccc2nc1SCC(=O)N1CCCc2ccccc21`, the activity change, negative = inhibition is -2.97%.

For the molecule `CCOc1ccc(NC(=O)c2cc(S(=O)(=O)N3CCCC3)c[nH]2)cc1`, the activity change, negative = inhibition is -12.2%.

As for `COc1cc(C(=O)NNC(=O)c2ccc(S(=O)(=O)N3CCCCC3)cc2)cc(OC)c1OC`, the activity change, negative = inhibition is -4.12%.

With `Cc1nn(CC(=O)O)c(=O)c2cc3cc(F)ccc3n12`, the activity change, negative = inhibition is 16.8%.

Consider `COc1ccc(C(=O)CCc2ccccc2O)c(OC)c1`, for which the activity change, negative = inhibition is -22.2%.

`O=C(NCc1ccco1)c1cc2sccc2n1Cc1ccc(F)cc1`: the activity change, negative = inhibition is -8.06%.

Regarding `Cc1ccc2nc(COc3ccccc3NC(=O)Nc3ccc(F)c(Cl)c3)cc(=O)n2c1`, the activity change, negative = inhibition is -18.5%.

`O=C(C1CCCN(S(=O)(=O)c2ccccc2)C1)N1CCN(c2ccc(F)cc2)CC1` (stereo unspecified): the activity change, negative = inhibition was -43.7% (active).

In the case of `COc1ccc(-n2nnc(-c3nsc(NC(=O)c4ccc(C)c(C)c4)n3)c2C)cc1Cl`, the activity change, negative = inhibition was 2.45%.

For `Cc1ccccc1OCC(=O)NNC(=O)c1ccc(-n2cncn2)c([N+](=O)[O-])c1`, the activity change, negative = inhibition is -67.1% (active).

Turning to `Cc1c(C(=O)Nc2cccc(-c3nnc4n3CCCCC4)c2)oc2ccccc12`, the activity change, negative = inhibition was -14.2%.

With `CCOC(=O)c1[nH]c2ccc(OC)cc2c1NC(=O)N1CCOCC1`, the activity change, negative = inhibition is -7.34%.

On to `Cc1ccc(C)n1-c1nnc(N2CCC(C(=O)NCc3ccc(F)cc3)CC2)s1`, for which the activity change, negative = inhibition is 0.798%.

As for `O=c1c(NCc2cccs2)nccn1-c1ccccc1`, the activity change, negative = inhibition is -12.1%.

Consider `C/C(=C/c1ccccc1)C(=O)N1CCN(c2ccccc2)CC1`, for which the activity change, negative = inhibition is -2.86%.

`Cc1cccc(NC(=O)Cn2c(=O)n(Cc3ccccc3)c(=O)c3c(C)c(C)sc32)c1`: the activity change, negative = inhibition is -0.708%.

Regarding `COc1ccc(CC(=O)N2CC(=O)Nc3ccc(Br)cc3C2c2ccc(F)cc2)cc1OC` (stereo unspecified), the activity change, negative = inhibition is 1.32%.

In the case of `CCOc1ccc(C(O)Cn2c(=N)n(CCN3CCCCC3)c3ccccc32)cc1` (stereo unspecified), the activity change, negative = inhibition is 3.59%.

As to `CC(=O)c1cc(C#N)c(N2CCCCC2)nc1C`, the activity change, negative = inhibition is -36.9% (active).

With `Cc1ccc2oc3c(c(=O)c2c1)C(c1ccc([N+](=O)[O-])cc1)N(CCCN1CCOCC1)C3=O` (stereo unspecified), the activity change, negative = inhibition was -8.02%.

As to `Cc1nn(-c2ccccc2)c(C)c1NC(=O)COC(=O)c1cc(Cl)ccc1O`, the activity change, negative = inhibition was -7%.

In the case of `Cc1ccc(S(=O)(=O)NCCC(=O)OCC(=O)N(C)c2ccccc2)cc1`, the activity change, negative = inhibition is -1.79%.

As for `O=C(CC1Oc2ccccc2NC1=O)NCc1ccc(F)cc1` (stereo unspecified), the activity change, negative = inhibition is -2.49%.

For `CSc1nc(=O)c2c(n1C)NC(=O)CC2c1ccccc1OC(C)C` (stereo unspecified), the activity change, negative = inhibition is 2.77%.

For `CC1CCN(S(=O)(=O)c2ccc3ncn(CC(=O)N(C)C4CCCCC4)c(=O)c3c2)CC1`, the activity change, negative = inhibition is -7.06%.

In the case of `CCOC(=O)c1c(NC(C)=O)c2c3c(sc2n1Cc1c(C)cc(C)cc1C)CCCC3`, the activity change, negative = inhibition is 27.5%.

In the case of `CCOC(=O)C1=C(CCc2ccccc2)NC(=O)NC1c1ccc2ccccc2c1` (stereo unspecified), the activity change, negative = inhibition is 13.1%.

Consider `CCOc1ccc(CCNC(=O)c2ccc3c(c2)sc2nc(-c4ccc(F)cc4)cn23)cc1OCC`, for which the activity change, negative = inhibition is 0.197%.

As to `COc1ccc(C(=O)NC2CC(C)(C)NC(C)(C)C2)cc1OC`, the activity change, negative = inhibition was -30.4% (active).

Consider `O=C(Nc1cc(C(F)(F)F)ccc1Cl)c1ccc2c(c1)CCN2S(=O)(=O)c1ccccc1`, for which the activity change, negative = inhibition was 3.06%.
